Experimental data as given in PubChem BioAssay (EPA / NIEHS).
“And” between values parts separate entries of the source, which are not always exact repeats. Equal values may be shown once. Results filed as inconclusive are left out. More than one record can exist for a structure, and the calls need not agree. The source made the active and inactive calls. The calls were made as follows: active = hit-call score of the fitted dose curve at least 0.9, where 1 is the maximum; inconclusive = response in the unintended direction; inactive = score below 0.9.

Assays:
[1] = TOX21_p53_BLA_p2_viability: Viability Assessment in the Tox21 HCT-116 p53 Agonism Beta-lactamase Assay, Phase 2 (AID 2283591);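 also: actives lower the ATP signal meaning cytotoxicity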
How it was run: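 HCT116 p53-bla cells, 4000/well, dosed after 5 h plating (217-fold dilution of DMSO stocks) and incubated 16 h at 37C. Viability taken as cellular ATP by CellTiter-Glo luminescence after 30 min RT; signal loss marks cytotoxicity.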

[2] = molecular target: Cellular tumor antigen p53 (Homo sapiens) (UniProt P04637); test: TOX21_p53_BLA_p2_ratio: Tox21 HCT-116 p53 Agonism Beta-lactamase Assay, Ratio, Phase 2 (AID 2283592)
Cellular tumor antigen p53 (Homo sapiens), sequence (P04637 whole entry, looked up): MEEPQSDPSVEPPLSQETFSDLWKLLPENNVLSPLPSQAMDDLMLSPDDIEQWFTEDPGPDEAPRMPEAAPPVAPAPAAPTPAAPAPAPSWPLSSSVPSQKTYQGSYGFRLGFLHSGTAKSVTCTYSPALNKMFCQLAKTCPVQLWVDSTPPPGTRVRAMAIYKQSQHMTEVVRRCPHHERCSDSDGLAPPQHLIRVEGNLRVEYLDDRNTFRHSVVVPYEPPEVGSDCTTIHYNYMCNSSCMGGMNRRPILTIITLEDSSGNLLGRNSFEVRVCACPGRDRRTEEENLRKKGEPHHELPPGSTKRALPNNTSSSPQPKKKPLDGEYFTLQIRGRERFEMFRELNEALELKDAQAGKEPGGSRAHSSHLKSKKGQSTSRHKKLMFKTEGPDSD
How it was run: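 Readout: blue/green (460/530 nm) FRET emission ratio after 2 h CCF4-AM loading at room temperature, excitation 405 nm. HCT116 p53 bla cells, 16 h compound exposure at 37C, 5% CO2; agonist direction fitted against DMSO baseline.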

[3] = TOX21_p53_BLA_p3_viability: Viability Assessment in the Tox21 HCT-116 p53 Agonism Beta-lactamase Assay, Phase 3 (AID 2283593);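 also: cells exposed to compound for 16 h before reading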
How it was run: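 HCT116 cells, 4000/well, dosed 5 h after plating by pin transfer (217-fold dilution from DMSO stock) and incubated 16 h at 37C, 5% CO2. Viability read as ATP luminescence with CellTiter-Glo after 30 min at room temperature.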

[4] = molecular target: Cellular tumor antigen p53 (Homo sapiens) (UniProt P04637); test: TOX21_p53_BLA_p3_ratio: Tox21 HCT-116 p53 Agonism Beta-lactamase Assay, Ratio, Phase 3 (AID 2283596)
How it was run: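 Cells were seeded at 4000/well, rested 5 h at 37C, then dosed with DMSO compound solutions (217-fold dilution) for 16 h. CCF4-AM substrate was loaded for 2 h at room temperature, and the 460/530 nm emission ratio was fitted for gain of signal versus DMSO.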

[5] = TOX21_p53_BLA_p4_viability: Viability Assessment in the Tox21 HCT-116 p53 Agonism Beta-lactamase Assay, Phase 4 (AID 2283597);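 also: hits lower the luminescence signal meaning cytotoxicity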
How it was run: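 ATP content by CellTiter-Glo luminescence, 30 min RT, read after the beta-lactamase ratio step. Cells: HCT116, 4000/well, compound added after 5 h, exposure 16 h at 37C. Signal loss = reduced viability.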

[6] = molecular target: Cellular tumor antigen p53 (Homo sapiens) (UniProt P04637); test: TOX21_p53_BLA_p5_ratio: Tox21 HCT-116 p53 Agonism Beta-lactamase Assay, Ratio, Phase 5 (AID 2283599)
How it was run: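 HCT-116 p53-bla cells (4000/well) plated 5 h, dosed with compound (217-fold DMSO dilution) for 16 h at 37 C; CCF4-AM substrate 2 h at room temperature. Activity is the 460/530 nm emission ratio (405 nm excitation), fitted in gain-of-signal direction versus DMSO.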

[7] = TOX21_p53_BLA_p5_viability: Viability Assessment in the Tox21 HCT-116 p53 Agonism Beta-lactamase Assay, Phase 5 (AID 2283600)
How it was run: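 ATP luminescence (CellTiter-Glo, 30 min, RT) served as the viability read-out, with loss of signal indicating cytotoxicity. Compounds in DMSO were pinned at a 217-fold dilution onto 4000 cells/well and incubated 16 h, 37C.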

[8] = molecular target: Cellular tumor antigen p53 (Homo sapiens) (UniProt P04637); test: TOX21_p53_BLA_p4_ratio: Tox21 HCT-116 p53 Agonism Beta-lactamase Assay, Ratio, Phase 4 (AID 2283601)
How it was run: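 HCT-116 p53 beta-lactamase reporter cells (4000/well) preincubated 5 h, then compound (217-fold dilution of DMSO stock) for 16 h at 37C. CCF4-AM substrate added 2 h at room temperature; 460/530 nm emission ratio fitted upward versus DMSO.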

Measured: AC50

Oc1cccc(O)c1O
active: [2] 75.6 µM
inactive: [1] | [2] | [3] | [4] | [5] | [6] | [7] | [8]

CCCCCCCCCC(=O)NO
inactive: [1] | [2] | [3] | [4] | [5] | [6] | [7] | [8]
active: [2] 23.1 µM | [8] 24.3 µM

C=C(CC)C(=O)c1ccc(OCC(=O)O)c(Cl)c1Cl
inactive: [1] | [3] | [5] | [6] | [7] | [8]
active: [2] 13.8 µM and 6.46 µM | [4] 50.8 µM and 38.9 µM | [5] 45.8 µM | [6] 24.7 µM | [8] 25.2 µM

NC[C@H]1O[C@H](O[C@H]2[C@H](O)[C@@H](O[C@H]3O[C@H](CO)[C@@H](O)[C@H](N)[C@H]3O)[C@H](N)C[C@@H]2N)[C@H](O)[C@@H](O)[C@@H]1O
active: [2] 3.79 µM | [6] 3.34 µM
inactive: [1] | [2] | [3] | [4] | [5] | [7] | [8]

CC(=O)Nc1ccccc1C
not listed: [7] | [8]
inactive: all other assays above

Clc1ccc(Cn2c(CN3CCCC3)nc3ccccc32)cc1
not listed: [8]
inactive: all other assays above

CC(C)[C@H](N)C(=O)OCC(CO)OCn1cnc2c(=O)[nH]c(N)nc21 (stereo partly specified)
not listed: [8]
inactive: all other assays above

C[C@@H]1C[C@H]2O[C@@]3(O[C@@H]2C(C)(C)O)[C@H](O)[C@@]2(C)[C@@H]4CC[C@H]5C(C)(C)[C@@H](O[C@@H]6OC[C@@H](O)[C@H](O)[C@H]6O)CC[C@@]56C[C@@]46CC[C@]2(C)[C@@H]13
not listed: [7] | [8]
inactive: all other assays above

CC(CO)(CO)C(=O)O
not listed: [8]
inactive: all other assays above

CC(S)C(=O)NCC(=O)O (stereo unspecified)
not listed: [8]
inactive: all other assays above

CC1=CC[C@H](CC=O)C1(C)C
not listed: [7] | [8]
inactive: all other assays above

CC(=O)OC(C)C[N+](C)(C)C (stereo unspecified)
not listed: [8]
inactive: all other assays above

CCC(=O)c1ccc(O)cc1
not listed: [8]
inactive: all other assays above

CCO[Si](C)(CCCOCC1CO1)OCC (stereo unspecified)
not listed: [7] | [8]
inactive: all other assays above

Cc1cc(O)c2c(O)c3c(O)cccc3cc2c1
not listed: [8]
inactive: all other assays above

O=c1cc(CO)occ1O
not listed: [8]
inactive: all other assays above

CC(C)=CCC/C(C)=C/CC/C(C)=C/CC/C(C)=C/CC1=C(C)C(=O)c2ccccc2C1=O
not listed: [8]
inactive: all other assays above

Nc1ccc(F)cc1F
not listed: [8]
inactive: all other assays above

CCOC(=O)c1c(C)n(C)c2ccc(O)cc12
not listed: [7] | [8]
inactive: all other assays above

OC[C@H]1O[C@@H](O[C@H]2[C@H](O)[C@@H](O)C(O)O[C@@H]2CO)[C@H](O)[C@@H](O)[C@@H]1O (stereo partly specified)
not listed: [8]
inactive: all other assays above

CC[C@H]1OC(=O)[C@H](C)C(=O)[C@H](C)[C@@H](O[C@@H]2O[C@H](C)C[C@H](N(C)C)[C@H]2O)[C@](C)(OC)C[C@@H](C)C(=O)[C@H](C)[C@H]2N(CCCCn3cnc(-c4cccnc4)c3)C(=O)O[C@]12C
not listed: [8]
inactive: all other assays above

Cc1cccc(CN2CCN(C(c3ccccc3)c3ccc(Cl)cc3)CC2)c1 (stereo unspecified)
not listed: [8]
inactive: all other assays above

O=C1[C@H]2CCCC[C@H]2C(=O)N1CCCCN1CCN(c2nsc3ccccc23)CC1
not listed: [8]
inactive: all other assays above

CCCCCCCCCCCC(=O)N(CCO)CCO
not listed: [8]
inactive: all other assays above

Cc1cc(CC(=O)O)n(C)c1C(=O)c1ccc(Cl)cc1
not listed: [8]
inactive: all other assays above

CCCOC(C(=O)OC1CCN(C)CC1)(c1ccccc1)c1ccccc1
not listed: [8]
inactive: all other assays above

Nc1cc(S(=O)(=O)O)ccc1O
not listed: [7] | [8]
inactive: all other assays above

Cc1ccsc1C(=CCCN1CCC[C@@H](C(=O)O)C1)c1sccc1C
not listed: [8]
inactive: all other assays above

COc1cc2c(cc1OC)C(=O)C(CC1CCN(Cc3ccccc3)CC1)C2 (stereo unspecified)
not listed: [8]
inactive: all other assays above

CCCCOCCOCCOCCCC
not listed: [8]
inactive: all other assays above

O=C(O)c1cc(O)c(O)c(O)c1
not listed: [8]
inactive: all other assays above

CCOC(=O)c1cc(-c2ccccc2)nc2ccc(C)cc12
not listed: [8]
inactive: all other assays above

CO[C@H]1C[C@H](O[C@H]2[C@H](C)O[C@@H](O[C@@H]3/C(C)=C/C[C@@H]4C[C@@H](C[C@]5(C=C[C@H](C)[C@@H](C6CCCCC6)O5)O4)OC(=O)[C@@H]4C=C(C)[C@@H](O)[C@H]5OC/C(=C\C=C\[C@@H]3C)[C@]54O)C[C@@H]2OC)O[C@@H](C)[C@@H]1O
active: [1] 5.93 µM | [3] 9.45 µM | [4] 15.8 µM | [5] 5.07 µM | [6] 7.81 µM | [7] 6.84 µM
inactive: [2]

c1ccc(-c2ccc(C(c3ccccc3)n3ccnc3)cc2)cc1 (stereo unspecified)
inactive: [1] | [3] | [7]
active: [2] 35.9 µM | [4] 39.5 µM | [5] 38.2 µM | [6] 36.5 µM

CO/N=C(\C(=O)N[C@@H]1C(=O)N2C(C(=O)O)=C(CSC(=O)c3ccco3)CS[C@H]12)c1csc(N)n1
not listed: [8]
inactive: all other assays above

CC(=O)Oc1ccc(C(c2ccc(OC(C)=O)cc2)c2ccccn2)cc1
active: [2] 11.4 µM and 2.16 µM | [4] 1.55 µM and 3.98 µM | [5] 1.4 µM and 2.68 µM | [6] 1.18 µM | [8] 5.22 µM
inactive: [1] | [3] | [6] | [7] | [8]

Cc1nc(NS(=O)(=O)c2ccc(N)cc2)nc(C)c1Br
not listed: [8]
inactive: all other assays above

CC(C)C(=O)OCC(=O)[C@@]12O[C@H](C3CCCCC3)O[C@@H]1C[C@H]1[C@@H]3CCC4=CC(=O)C=C[C@]4(C)[C@H]3[C@@H](O)C[C@@]12C
not listed: [8]
inactive: all other assays above

N/C(=N\N=Cc1ccc(Cl)cc1)NN=Cc1ccc(Cl)cc1
active: [3] 42.7 µM | [4] 37.6 µM
inactive: [1] | [2] | [5] | [6]

CC(C)(C)c1cc(CO)cc(C(C)(C)C)c1O
not listed: [8]
inactive: all other assays above

Cc1cc(C)c(N=Nc2c(O)c(S(=O)(=O)O)cc3cc(S(=O)(=O)O)ccc23)cc1C
not listed: [8]
inactive: all other assays above

C[C@@H](O)[C@H]1C(=O)N2C(C(=O)O)=C(SCCN=CN)C[C@H]12
not listed: [7] | [8]
inactive: all other assays above

CC=C(C)C#N
not listed: [8]
inactive: all other assays above

CC(C)c1ccc2oc3nc(N)c(C(=O)O)cc3c(=O)c2c1
not listed: [8]
inactive: all other assays above

O=c1cccccc1O
inactive: all assays above

CC(C)OC(=O)OCOP(=O)(CO[C@H](C)Cn1cnc2c(N)ncnc21)OCOC(=O)OC(C)C
inactive: all assays above

Clc1ccc(C(Cn2ccnc2)OCc2c(Cl)cccc2Cl)c(Cl)c1 (stereo unspecified)
active: [2] 17.7 µM | [4] 17.9 µM | [8] 16.7 µM
inactive: all other assays above

O=C1C=CC(=O)N1
active: [2] 73.5 µM | [3] 69.8 µM | [4] 70.8 µM | [5] 79.4 µM | [6] 82.4 µM | [8] 70.3 µM
inactive: [1] | [7]

Cc1ccc2nc(N)[nH]c(=O)c2c1Sc1ccncc1
active: [2] 2.17 µM | [3] 3.66 µM | [4] 3.22 µM
inactive: all other assays above

C[C@@H]1CCC2[C@@H](C)[C@@H](O)O[C@@H]3O[C@@]4(C)CC[C@@H]1[C@@]23OO4 (stereo partly specified)
inactive: all assays above

CCCCCCCCOc1ccc(C(=O)O)cc1
active: [3] 45.7 µM | [4] 79.4 µM
not listed: [8]
inactive: all other assays above

O=C1CCCCO1
not listed: [8]
inactive: all other assays above
